Reference: PubChem BioAssay (NCI)
The panel holds about 83,000 compounds, 20% with a hit somewhere; the sample as a whole holds those more often.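 Step 1: grow cells in 96-well plates. Step 2: add test compound at a single concentration. Step 3: incubate 48 h. Step 4: record percent growth.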 The source made the active and inactive calls. The calls were made as follows: active = growth percent below 10; inactive = the rest.

tested on: MDA-MB-231 breast; assay: NCI-60 one-dose screen, 48 h (100 = growth as untreated, 0 = no growth, -100 = all killed); settings: 10 µM unless noted

SMILES | growth
N#Cc1c(N)[nH]c(S)c1C#N | 99.3% (inactive)
NC(=Nc1ccccc1)SCCCCSC(N)=Nc1ccccc1 | 67.5% (inactive)
CN(C)c1cccc2c(S(=O)(=O)N[C@H]3CC[C@H]4[C@@H]5CCc6cc(O)ccc6[C@H]5CC[C@]34C)cccc12 | 35% (inactive)
CCCCCCCCCCCCCCCCCc1nccn1CCO | 69.6% (inactive)
COC(=O)CCC1=C(C)/C(=C/c2[nH]c(-c3ccc[nH]3)cc2OC)N=C1C | -17% (active)
NC(=O)N/N=C/c1ccc(Br)o1 | 99% (inactive)
COc1ccc(OC)c2c1[nH]c(=O)c1c3ccccc3cn21 | -89.2% (active)
O=C1C(=O)c2ccc(Br)cc2-c2cc(Br)ccc21 | -23.4% (active)
O=c1c(O)cccn1CCCNCCCN(CCCn1cccc(O)c1=O)CCCn1cccc(O)c1=O | 96% (inactive)
CN(CCOc1ccc(CC2SC(=O)NC2=O)cc1)c1ccccn1 (centres undefined) | 86.5% (inactive)
COc1cccc2c1C(=O)c1c(O)c3c(c(O)c1C2=O)C[C@@](O)(/C(C)=N/NC(=O)c1cccc([N+](=O)[O-])c1)C[C@@H]3OC1CC(N)C(O)C(C)O1 (some centres undefined) | -5.42% (active)
Cc1nnc(Nc2ccc(NC(=O)Nc3ccc(Cl)cc3)cc2)c2ccccc12 | 23.1% (inactive)
O=C(Nc1ccc(Cl)cc1)Nc1ccc(Nc2nncc3ccccc23)cc1 | 36.6% (inactive)
OCc1nnn(-c2ccccc2)c1CO | 107% (inactive)
COc1ccc2c(c1)C(=O)c1c-2c(=O)n(CCCCCCC(=O)NO)c2ccccc12 | -5.72% (active)
O=[N+]([O-])c1ccc(N/N=C\c2ccccc2[N+](=O)[O-])nc1 | 110% (inactive)
CN1COc2ccc3ccccc3c2C1 | 102% (inactive)
O=C(Nc1cccc2ccccc12)c1cc2c(cc1Br)OCO2 | 102% (inactive)
Cc1cc(NC(=O)Nc2cc(Cl)ccc2C)no1 | 100% (inactive)

SMILES | growth
O=C1C[C@@H]2/C(=C(O)\C=C\c3ccccc3)C(=O)C=C[C@@H]2O1 | -45.7% (active)
O=C1/C(=C/c2ccc([N+](=O)[O-])o2)Oc2ccc(Cl)cc21 | -61.9% (active)
c1ccc(N2CCN(c3nncc4ccccc34)CC2)nc1 | 108% (inactive)
O=C(Nc1ccc(Oc2ccc(NC(=O)Nc3ccc([N+](=O)[O-])cc3)cc2)cc1)Nc1ccc([N+](=O)[O-])cc1 | 35.1% (inactive)
Cc1cc(C)n(C(=O)c2nn(-c3ccc(Cl)cc3)cc2O)n1 | 77.4% (inactive)
NC(=O)c1ncn([C@@H]2O[C@H](CO)[C@@H](O)[C@H]2O)n1 | 89.5% (inactive)
CCCCN(CCCC)CCCOC(=O)c1ccc(N)cc1 | 86.8% (inactive)
COc1ccc2c(c1)C(=O)/C(=C/c1ccc([N+](=O)[O-])s1)O2 | -71.1% (active)
CCCCCCCCCCCCCCCCCC1=NC(C)(C)CN1CCO | -61.7% (active)
COc1cc([C@@H]2c3cc4c(cc3C(O[C@@H]3O[C@@H]5CO[C@@H](c6cccs6)OC5[C@H](O)[C@H]3O)C3COC(=O)[C@@H]32)OCO4)cc(OC)c1O (some centres undefined) | -18.8% (active)
CC12CCC3C(CCC4CC(=O)/C(=C\O)CC43C)C1CCC(=O)O2 (centres undefined) | 111% (inactive)
O=C(Nc1ccc(Cl)cc1Cl)Nc1ccc(-c2cccnc2)cc1N1CCC(CO)CC1 | 13.6% (inactive)
CCN(CC)CCCCNc1c2ccccc2[n+](C)c2c1[nH]c1ccccc12 | -0.507% (active)
Cc1ccc(NC(=O)Nc2ccc(-c3cccnc3)cc2N2CCC(CO)CC2)cc1 | 9.31% (active)
COc1cc(C2CC(c3ccc(C)cc3)=NN2C(C)=O)ccc1Oc1ccnc2cc(Cl)ccc12 (centres undefined) | 35.7% (inactive)
C[n+]1c2ccccc2c(NC2CCNCC2)c2[nH]c3ccccc3c21 | 17.1% (inactive)
Clc1ccc([C@@H]2C[C@@H]3Cc4cc(Br)c5ccccc5c4N2O3)c(Cl)c1 | 89.1% (inactive)
C=C(C)[C@@H]1C[C@H](O)Cc2cc(Cl)cc(Cl)c2N1 | 93.6% (inactive)

tested on: RXF 393 renal; assay: as above; settings: 10 µM unless noted

SMILES | growth
N#Cc1c(N)[nH]c(S)c1C#N | 113% (inactive)
NC(=Nc1ccccc1)SCCCCSC(N)=Nc1ccccc1 | 73.6% (inactive)
CN(C)c1cccc2c(S(=O)(=O)N[C@H]3CC[C@H]4[C@@H]5CCc6cc(O)ccc6[C@H]5CC[C@]34C)cccc12 | 11.2% (inactive)
CCCCCCCCCCCCCCCCCc1nccn1CCO | 72.3% (inactive)
COC(=O)CCC1=C(C)/C(=C/c2[nH]c(-c3ccc[nH]3)cc2OC)N=C1C | 24.1% (inactive)
NC(=O)N/N=C/c1ccc(Br)o1 | 112% (inactive)
COc1ccc(OC)c2c1[nH]c(=O)c1c3ccccc3cn21 | -79.9% (active)
O=C1C(=O)c2ccc(Br)cc2-c2cc(Br)ccc21 | 26.1% (inactive)
O=c1c(O)cccn1CCCNCCCN(CCCn1cccc(O)c1=O)CCCn1cccc(O)c1=O | 121% (inactive)
CN(CCOc1ccc(CC2SC(=O)NC2=O)cc1)c1ccccn1 (centres undefined) | 110% (inactive)
COc1cccc2c1C(=O)c1c(O)c3c(c(O)c1C2=O)C[C@@](O)(/C(C)=N/NC(=O)c1cccc([N+](=O)[O-])c1)C[C@@H]3OC1CC(N)C(O)C(C)O1 (some centres undefined) | -64.9% (active)
Cc1nnc(Nc2ccc(NC(=O)Nc3ccc(Cl)cc3)cc2)c2ccccc12 | -39.7% (active)
O=C(Nc1ccc(Cl)cc1)Nc1ccc(Nc2nncc3ccccc23)cc1 | 65.7% (inactive)
OCc1nnn(-c2ccccc2)c1CO | 104% (inactive)
COc1ccc2c(c1)C(=O)c1c-2c(=O)n(CCCCCCC(=O)NO)c2ccccc12 | -60.9% (active)
O=[N+]([O-])c1ccc(N/N=C\c2ccccc2[N+](=O)[O-])nc1 | 102% (inactive)
CN1COc2ccc3ccccc3c2C1 | 107% (inactive)
O=C(Nc1cccc2ccccc12)c1cc2c(cc1Br)OCO2 | 126% (inactive)
Cc1cc(NC(=O)Nc2cc(Cl)ccc2C)no1 | 126% (inactive)

SMILES | growth
O=C1C[C@@H]2/C(=C(O)\C=C\c3ccccc3)C(=O)C=C[C@@H]2O1 | -92.9% (active)
O=C1/C(=C/c2ccc([N+](=O)[O-])o2)Oc2ccc(Cl)cc21 | -72.2% (active)
c1ccc(N2CCN(c3nncc4ccccc34)CC2)nc1 | 108% (inactive)
O=C(Nc1ccc(Oc2ccc(NC(=O)Nc3ccc([N+](=O)[O-])cc3)cc2)cc1)Nc1ccc([N+](=O)[O-])cc1 | 28.7% (inactive)
Cc1cc(C)n(C(=O)c2nn(-c3ccc(Cl)cc3)cc2O)n1 | 39.1% (inactive)
NC(=O)c1ncn([C@@H]2O[C@H](CO)[C@@H](O)[C@H]2O)n1 | 119% (inactive)
CCCCN(CCCC)CCCOC(=O)c1ccc(N)cc1 | 92.1% (inactive)
COc1ccc2c(c1)C(=O)/C(=C/c1ccc([N+](=O)[O-])s1)O2 | -63% (active)
CCCCCCCCCCCCCCCCCC1=NC(C)(C)CN1CCO | -47.3% (active)
COc1cc([C@@H]2c3cc4c(cc3C(O[C@@H]3O[C@@H]5CO[C@@H](c6cccs6)OC5[C@H](O)[C@H]3O)C3COC(=O)[C@@H]32)OCO4)cc(OC)c1O (some centres undefined) | -72.3% (active)
CC12CCC3C(CCC4CC(=O)/C(=C\O)CC43C)C1CCC(=O)O2 (centres undefined) | 141% (inactive)
O=C(Nc1ccc(Cl)cc1Cl)Nc1ccc(-c2cccnc2)cc1N1CCC(CO)CC1 | 49.5% (inactive)
CCN(CC)CCCCNc1c2ccccc2[n+](C)c2c1[nH]c1ccccc12 | -55.6% (active)
Cc1ccc(NC(=O)Nc2ccc(-c3cccnc3)cc2N2CCC(CO)CC2)cc1 | -34.8% (active)
COc1cc(C2CC(c3ccc(C)cc3)=NN2C(C)=O)ccc1Oc1ccnc2cc(Cl)ccc12 (centres undefined) | 26.7% (inactive)
C[n+]1c2ccccc2c(NC2CCNCC2)c2[nH]c3ccccc3c21 | -13.7% (active)
Clc1ccc([C@@H]2C[C@@H]3Cc4cc(Br)c5ccccc5c4N2O3)c(Cl)c1 | 88.9% (inactive)
C=C(C)[C@@H]1C[C@H](O)Cc2cc(Cl)cc(Cl)c2N1 | 101% (inactive)
